Screening results (PubChem)
CHX counter – affects cycloheximide protein synthesis inhibition readout, counter-screen; max response, %; cell reporter, cycloheximide protein synthesis inhibition counterscreen; hit rate 12% among 300,000; AID 2314; in the data active means max response mostly above about 13%, no sharp cut-off; inactive means mostly below about 14%; further: read at 38.3 µM for the half of the compounds with a filed dose
TbPYK inhibitor – inhibitors of Trypanosoma brucei pyruvate kinase; Q57TT1; TbPYK enzyme, Kinase-Glo Plus ATP luminescence, 45 min; Potency, µM (highest dose often 76.8 µM), hits mostly inhibitors; hit rate 0.12% among 410,000; AID 624173; further: nearly all actives have a fitted effect of over 50% in size
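Screened from lowest to highest concentration, compounds were pinned into TbPYK/substrate mixtures, and ADP (130 uM final) was added. Plates sat at room temperature for 45 min prior to Kinase-Glo Plus detection by luminescence.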
Giardia FBPA inh – blocks Giardia fructose-bisphosphate aldolase activity | AID 2451 | hit rate 0.71% among 290,000 | Potency, µM (doses to about 59.6 µM), actives largely listed as inhibitors | purified Giardia FBPA | A8B2U2; further: nearly all actives have a fitted effect of over 55% in size
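Giardia FBPA (40 nM reagent) was preincubated 10 min at RT with compound (up to 57.5 uM final), then substrate plus GAPDH/TPI/NAD/arsenate coupling system with diaphorase/resazurin was added; resorufin fluorescence (525/598 nm) was read after 20 min.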
Shiga toxin inh – Shiga toxin inhibition; Vero cells, Shiga toxin protein synthesis inhibition reporter; inhibition, % at 38.7 µM; hit rate 9.2% among 290,000; AID 2315; in the data active means inhibition mostly above about 28%, no sharp cut-off; inactive means mostly below about 43%
LmPK inh – blocks Leishmania mexicana pyruvate kinase activity | purified LmPK, Kinase-Glo ATP luminescence, 1 h | hit rate 0.37% among 290,000 | Potency, µM (top dose mostly 57.5 µM), actives largely listed as inhibitors | Q27686
Target sequence (Q27686 whole entry, looked up): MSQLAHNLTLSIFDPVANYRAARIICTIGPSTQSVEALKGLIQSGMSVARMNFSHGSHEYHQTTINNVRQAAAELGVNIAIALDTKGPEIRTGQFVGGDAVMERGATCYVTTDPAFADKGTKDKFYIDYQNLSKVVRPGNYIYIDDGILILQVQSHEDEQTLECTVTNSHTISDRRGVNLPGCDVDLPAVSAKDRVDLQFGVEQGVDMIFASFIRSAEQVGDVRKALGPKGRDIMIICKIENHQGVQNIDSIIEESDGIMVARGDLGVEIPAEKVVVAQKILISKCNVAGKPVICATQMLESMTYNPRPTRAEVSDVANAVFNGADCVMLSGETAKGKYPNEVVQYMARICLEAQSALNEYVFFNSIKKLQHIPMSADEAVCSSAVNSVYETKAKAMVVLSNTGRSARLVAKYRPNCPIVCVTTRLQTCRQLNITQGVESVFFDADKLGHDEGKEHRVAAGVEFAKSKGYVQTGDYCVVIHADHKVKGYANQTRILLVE
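Pyruvate kinase activity monitored as ATP production (luciferase luminescence). Conditions: 0.1 nM enzyme, 0.5 mM PEP, 0.1 mM ADP, 1 h, RT; normalized against uninhibited and no-enzyme wells.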
Sm TGR inh – S. mansoni TGR enzyme inhibition; hit rate 3% among 360,000; Potency, µM (series often up to 114 µM), usual class: inhibitors; Q962Y6; purified TGR, DTNB reduction, TNB absorbance 405 nm; further: nearly all actives have a fitted effect of over 60% in size
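TGR 20 nM + NADPH 100 uM (dispensed conc.), cpd preinc 15 min RT; start with NADPH (500 uM addition) then DTNB (15 mM addition). Kinetic TNB absorbance, 405 nm filter. Four-parameter Hill fit across titration.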
Large screens that a line does not name were inactive; ! = a repeat was not active. The entries come from a sample that favours hits as a whole. Unless noted, the call rests on the fitted dose curve; in most records, active means well fitted curve in the direction sought with a large enough effect; inconclusive means small, poorly fitted or top-dose-only effect, or another doubt; inactive means no such curve, though single readings can be large; an effect the other way counts as inactive or inconclusive.

Cc1ccc(-c2csc3nc4cc(C(N)=O)ccc4c(=O)n23)cc1	none
CSc1ccc(CN(C)C(=O)c2cc3ccccc3o2)cc1	CHX counter 39, Shiga toxin inh 87
CCc1ccc2nc(N(Cc3cccnc3)C(C)=O)sc2c1	none (no result: CHX counter, Giardia FBPA inh, Shiga toxin inh, LmPK inh)
Nc1c(C(=O)NCCc2ccccc2)nnn1Cc1ccccc1	CHX counter 30, Shiga toxin inh 43
O=C(N/N=C/C=C\c1ccccc1[N+](=O)[O-])c1ccccn1	CHX counter 61, Shiga toxin inh 75
COc1ccc(Nc2ncnc3sc(-c4ccccc4)cc23)cc1	none
Cc1cccc(C)c1OCc1cc(C(=O)N(C)Cc2cc(C3CC3)n[nH]2)no1	CHX counter 32, Shiga toxin inh 50
COc1ccc(C(CNC(=O)c2cccc3cccnc23)N(C)C)cc1 (stereo unspecified)	none
COC(=O)[C@@]1(C(C)C)N=C(c2cc(OC)c(OC)c(OC)c2)[C@]2(O1)C(=O)N(C)c1ccc(Br)cc12	none (no result: CHX counter, Giardia FBPA inh, Shiga toxin inh, LmPK inh, Sm TGR inh)
Cc1ccc2oc(-c3cccc(NC(=S)NC(=O)c4cccs4)c3)nc2c1	CHX counter 41, Shiga toxin inh 24
Cc1ccc(SCC(=O)NCCc2ccccc2)cc1	CHX counter 14.0
Cc1ccc(NC(=O)/C=C/C(=O)O)c([N+](=O)[O-])c1	Sm TGR inh inconclusive
Cn1c(=O)c(=O)n(C)c2cc(NC(=O)c3cccc(F)c3)c(Cl)cc21	none (no result: CHX counter, Giardia FBPA inh, Shiga toxin inh, LmPK inh)
Cc1cccc(CNc2cc(-c3ccc(N(C)C)cc3)ncn2)c1	none (no result: CHX counter, TbPYK inhibitor, Shiga toxin inh, LmPK inh, Sm TGR inh)
Cc1ccc(C)c(Cn2nnc(C(=O)NCc3ccc(Cl)cc3Cl)c2N)c1	none (no result: CHX counter, Giardia FBPA inh, Shiga toxin inh, LmPK inh)
COc1ccc(NC(=O)c2coc(=O)c3ccccc23)cc1OC	none (no result: CHX counter, Giardia FBPA inh, Shiga toxin inh, LmPK inh)
Cc1n[nH]c(=O)n1-c1ccc(OC(F)(F)F)cc1	none
COc1ccccc1N=NC1C(=O)N(C(N)=S)N=C1C (stereo unspecified)	Giardia FBPA inh inconclusive, Sm TGR inh inconclusive (no result: Shiga toxin inh)
NC(=S)N/N=C/c1ccccc1OC(=O)c1cc2ccccc2oc1=O	none
Cc1cccc2c1-c1sc(C(=O)Nc3cccnc3)cc1CO2	CHX counter 19, Shiga toxin inh 42
Oc1csc(Cc2nc(-c3ccc(-c4ccccc4)cc3)cs2)n1	CHX counter 27, Shiga toxin inh 53
CCOc1ccc(NC(=O)CCC(=O)Oc2ccc(C)cc2)cc1	none
NS(=O)(=O)c1ccc(CCNC(=O)CSc2cccs2)cc1	none
COc1ccccc1CNc1ncncc1-c1ccccc1Cl	none (no result: CHX counter, TbPYK inhibitor, Shiga toxin inh, LmPK inh, Sm TGR inh)
CC(C)NC(=S)N/N=C/c1ccc(C(C)(C)C)cc1	CHX counter 21
COc1cc(NC(=O)c2cc(-c3ccc(C)cc3)on2)cc(OC)c1OC	CHX counter 11 (no result: Shiga toxin inh)
CCOC(=O)c1sc(=NC(=O)c2ccccc2Br)n(C)c1C	CHX counter 30, Shiga toxin inh 87 (no result: Giardia FBPA inh)
CC(Sc1ccccc1)C(=O)NCCc1ccccc1 (stereo unspecified)	CHX counter 24.1, Shiga toxin inh 32.5
O=C(N/N=C/C=C\c1cccc([N+](=O)[O-])c1)c1ccccn1	none
CCOC(=O)NC1(Nc2ccc(Cl)cn2)Oc2ccccc2O1	CHX counter 8.1, Giardia FBPA inh inconclusive, Sm TGR inh 7.1µM (no result: TbPYK inhibitor)
COc1ccccc1-c1nn2c(=O)cc(C)nc2s1	none
COC(=O)c1ccc(COC(=O)c2cc3ccccc3oc2=O)cc1	CHX counter 11.4
Cc1cc(C)c(C)c(S(=O)(=O)ON2C(=O)c3ccccc3C2=O)c1C	TbPYK inhibitor inconclusive, Sm TGR inh 1.4µM (no result: Giardia FBPA inh)
COc1ccc(C2=NN(c3ccccc3)C(c3ccc(OC)c(OC)c3)C2)cc1 (stereo unspecified)	CHX counter 20, Shiga toxin inh 46
Cc1ccc(Nc2nc(N)c3ccccc3n2)cc1Cl	CHX counter 43 (no result: Shiga toxin inh)
COc1ccc(NC(=O)CCl)cn1	Giardia FBPA inh 2.8µM, Sm TGR inh 14µM (no result: TbPYK inhibitor)
C#CCOCCOCCOCCNc1nc(N2CCN(C(=O)[C@H](Cc3ccc(O)cc3)n3cc(CCO)nn3)CC2)nc(N2CCN(C(=O)[C@H](Cc3ccc(O)cc3)n3cc(CCO)nn3)CC2)n1	Sm TGR inh 40µM (no result: TbPYK inhibitor)
CCCCOc1ccc(CSCCN=C(N)N)cc1	CHX counter 31, Shiga toxin inh 42
COc1ccccc1NC(=O)Cn1c(=O)n(Cc2ccccc2)c(=O)c2sc3ccccc3c21	none (no result: CHX counter, Giardia FBPA inh, Shiga toxin inh, LmPK inh)
Cc1ccc(-c2nc3cc(N)ccc3o2)c(C)c1	CHX counter 33, Shiga toxin inh 66
COc1ccc(Cc2c(-c3cccc(Cl)c3)nc3ccc(C)cn23)c(C)c1	none (no result: CHX counter, Giardia FBPA inh, Shiga toxin inh, LmPK inh, Sm TGR inh)
COc1ccccc1C(=O)Nc1cc(C)on1	CHX counter 45 (no result: Shiga toxin inh)
CCn1cc(Cl)c(C(=O)Nc2cccc(C(F)(F)F)c2)n1	CHX counter 32, Shiga toxin inh 58
CC1(C(=O)OCC(=O)Nc2ccc3ccccc3c2)CC1(Cl)Cl (stereo unspecified)	CHX counter 36.8, Shiga toxin inh 64.1
CCC(CC)C(=O)Nc1cccc(/C(C)=N/NC(=O)c2c(Br)cnn2C)c1	none
Cc1csc(NC(=O)CSC2=NCCS2)n1	CHX counter 37 (no result: Giardia FBPA inh)
COc1ccc(Br)cc1/C=N/N1CCN(Cc2ccccc2)CC1	none
